# The full ranking holds about 68,000 sequences; the median of “fluorescence intensity (a.u.)” is about 9,100, and the highest 2% start at about 16,000. For the sample, the highest values were picked, then their nearest neighbours and some sequences at random.
# Molecular target: OsWRKY34 (Oryza sativa, UniProt Q0JBA9 1-250)
# Test: protein-binding microarray (RPBM); PBS, 2% BSA, 51.3 ng/ul salmon testes DNA, 50 uM zinc acetate, 200 nM TF, 25 C, 1 h; high values mean tight binding
# Settings: protein: recombinant; tags: N-terminal polyhistidine and DsRed monomer fusion (pET32a); label: CyDye5-dUTP incorporated in the synthesized complementary strand; 3' TTTTT single-stranded linker to array surface; dsDNA, one strand shown
# How it was run: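 Binding signal here means per-feature fluorescence intensity in arbitrary units. The values were read on an Axon 4000B scanner after a custom Agilent array, double-stranded by primer extension with Cy5-dUTP, was incubated with 200 nM protein at 25 °C for 1 h in PBS with 2% BSA, salmon testes DNA and 50 µM zinc acetate, then washed. The proteins were transcription factors with an N-terminal polyhistidine tag and DsRed, expressed in E. coli BL21-CodonPlus and purified on Ni–NTA.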
# OsWRKY34, sequence (Q0JBA9 entry or part of it): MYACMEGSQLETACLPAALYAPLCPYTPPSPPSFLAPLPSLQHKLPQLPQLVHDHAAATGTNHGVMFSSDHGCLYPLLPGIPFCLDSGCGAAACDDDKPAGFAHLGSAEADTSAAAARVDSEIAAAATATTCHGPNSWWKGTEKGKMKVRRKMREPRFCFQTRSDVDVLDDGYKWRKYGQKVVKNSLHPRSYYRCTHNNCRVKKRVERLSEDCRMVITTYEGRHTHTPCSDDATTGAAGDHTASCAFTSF
row,Sequence,binding signal
1,ACCTTCGGTGTACTTTTTCCTTAGTCTGCCGGCTTATTTACGGAGTCACCTAGTGCAG,9490 fluorescence intensity (a.u.)
2,TTTTTAATAGATAACGTCGTTGACTTTTTCTCACATGTTTCGGAGTCACCTAGTGCAG,25600 fluorescence intensity (a.u.)
3,TACTGGTCGTCTGGTCTACTCCGTCTCTCCTCTTCTCTCCCGGAGTCACCTAGTGCAG,12200 fluorescence intensity (a.u.)
4,GGGTTGGGTGGGTGCTGTAATATGGGGAGATACTGACTACCGGAGTCACCTAGTGCAG,19200 fluorescence intensity (a.u.)
5,GACGCGGCGCAGTGCAACCAACAAACCGGGGCGGGCGGGGCGGAGTCACCTAGTGCAG,11800 fluorescence intensity (a.u.)
6,AGGGAGGAGTACATCTAGTAGTATAGGGGAGAGGGTGGGCCGGAGTCACCTAGTGCAG,11500 fluorescence intensity (a.u.)
7,GTGTCTTGTACATGTCTTCGTTTCTTCCTTTCTCATTTCACGGAGTCACCTAGTGCAG,10900 fluorescence intensity (a.u.)
8,TTACTACTTCACCGTCTCTTTTTCTTCCTCAGCGCACAAACGGAGTCACCTAGTGCAG,9610 fluorescence intensity (a.u.)
9,ATAGTCATTTATTTTGTGCTCTCGTATTTTTTTTCTGTTTCGGAGTCACCTAGTGCAG,9540 fluorescence intensity (a.u.)
10,ATAGATGACGCCGTTGATTTTTTCTCACATGTTTGACCGTCGGAGTCACCTAGTGCAG,15600 fluorescence intensity (a.u.)
11,TCGTCTCCGGCCTTTTCTTGCTCTCCTCGTCTTCTTCCTCCGGAGTCACCTAGTGCAG,13200 fluorescence intensity (a.u.)
12,TACTCCCTTCTTCCTTAGATGTTTGACACCGTTGACTTTTCGGAGTCACCTAGTGCAG,16900 fluorescence intensity (a.u.)
13,TTGACCTTTTTAAAACATTTTTGACCGTTCGTCTTATTCACGGAGTCACCTAGTGCAG,10600 fluorescence intensity (a.u.)
14,CACGTCACCTGCATATGCCCTTCTTCCTCGCCGGCCACACCGGAGTCACCTAGTGCAG,11000 fluorescence intensity (a.u.)
15,CGCCGTTTAGTTTTTACTAACGTTTGACCATTTTTCTTATCGGAGTCACCTAGTGCAG,11700 fluorescence intensity (a.u.)
16,AGCTGCCACAAGCCGAAGGCACGTTGACTTAAAAGAAGCCCGGAGTCACCTAGTGCAG,10700 fluorescence intensity (a.u.)
17,GTTCTTCTTCTTCTTCTTCTTTTTTTCGTCCAAGGCCACTCGGAGTCACCTAGTGCAG,8280 fluorescence intensity (a.u.)
18,TGCGTACACTCCTTTGAAACCCCATTGCTATGTAGACAATCGGAGTCACCTAGTGCAG,8020 fluorescence intensity (a.u.)
19,ATCATCGTTCACCCGCATTTCATCTACTTCAATCTACATTCGGAGTCACCTAGTGCAG,9810 fluorescence intensity (a.u.)
20,GGGTTTTTTATATACTGGTAAATATTCGCTACCGTATTCGCGGAGTCACCTAGTGCAG,9130 fluorescence intensity (a.u.)
21,GAGGAAATGCCTGGGAGGAGGAGGAGGGACTCGGGGCGGGCGGAGTCACCTAGTGCAG,13300 fluorescence intensity (a.u.)
22,GCACCCACAGTTCCATGAGACACATAGAAGTTTTACACAACGGAGTCACCTAGTGCAG,10600 fluorescence intensity (a.u.)
23,GTTCTCGTCGTTCGTGTTCTTCTGCTTCGGTTTCGTGGTGCGGAGTCACCTAGTGCAG,11900 fluorescence intensity (a.u.)

row,Sequence,binding signal
1,GCTCTTATCCCGAGCTCGTGTCACTGGTGGGGTGGGGCCCCGGAGTCACCTAGTGCAG,16600 fluorescence intensity (a.u.)
2,TAATGTATAACGCCGTTAACTTTTTAACAAACGTTTGACCCGGAGTCACCTAGTGCAG,8430 fluorescence intensity (a.u.)
3,AGTTATTTATTTTGTTGTGGTTTGTTTTATAGTTAAAGGTCGGAGTCACCTAGTGCAG,10100 fluorescence intensity (a.u.)
4,GAGGACGAAGTGGAGGCGGAGGGCAGGTGGGGAGGAGAGCCGGAGTCACCTAGTGCAG,8660 fluorescence intensity (a.u.)
5,TACCCACACCGATCTGCCGCTGCCCAGTTCCACCTACTTTCGGAGTCACCTAGTGCAG,16800 fluorescence intensity (a.u.)
6,GAGCTTATAGGGTGGGTTGTGTCCATGGAGTAACTATTATCGGAGTCACCTAGTGCAG,18600 fluorescence intensity (a.u.)
7,CGTGTGACTGTTGCCGTGATGGTTTTGATGTTTGTTTTGGCGGAGTCACCTAGTGCAG,9180 fluorescence intensity (a.u.)
8,CCTCATTAGCTAGCTTTTTAGGGTGGGGAAGGCCCTTTACCGGAGTCACCTAGTGCAG,12700 fluorescence intensity (a.u.)
9,TCGGTTTTTACTGCTTCCATCAGACGTCGGTCTGTTTTCGCGGAGTCACCTAGTGCAG,9470 fluorescence intensity (a.u.)
10,CGACGTACCGTAGCCGATTTCTGTTGCTATTATCATGTTCCGGAGTCACCTAGTGCAG,9450 fluorescence intensity (a.u.)
11,ACACCGGCCGCCGAGCTCGCCTCCTCTCTTGTCGCCCACACGGAGTCACCTAGTGCAG,10100 fluorescence intensity (a.u.)
12,TGCACCGCGCGCAGGGTAGGGTGGGCGTCCTTGCCATTGTCGGAGTCACCTAGTGCAG,8740 fluorescence intensity (a.u.)
13,GATCCGCGGCGCGGGTGGGGTTGTGGGGCGGGCGGAGATGCGGAGTCACCTAGTGCAG,19200 fluorescence intensity (a.u.)
14,CCATCCACGCGACGCGGCACAACCTCCCGCGCCCAACACACGGAGTCACCTAGTGCAG,8760 fluorescence intensity (a.u.)
15,ATTATATGTCATTTGACTTTTCTCTTAGCTAAAGTTCTTTCGGAGTCACCTAGTGCAG,9800 fluorescence intensity (a.u.)
16,CCCTCTTCTCCTTTGCTTGGTCTCGTTTCGTCGCTGTCGTCGGAGTCACCTAGTGCAG,8260 fluorescence intensity (a.u.)
17,AAAGTGATGTGGTGGTGGAGTTGTGGGTATATGATTTTATCGGAGTCACCTAGTGCAG,8790 fluorescence intensity (a.u.)
18,GCCTTCATCATATTCCCAGCTGGTAACTCTATCCATTGACCGGAGTCACCTAGTGCAG,16400 fluorescence intensity (a.u.)
19,CCTCATCACTCGCTTCTCCTTGCTTACACACCATCCCATCCGGAGTCACCTAGTGCAG,8310 fluorescence intensity (a.u.)
20,ATTTATTTTGGGATGGGGAGGGAGACAACTACAGTGTTTCCGGAGTCACCTAGTGCAG,18200 fluorescence intensity (a.u.)
21,CCCGTCAACGCCACCTCACCGTTGACGTTGCCACTCTCTTCGGAGTCACCTAGTGCAG,16800 fluorescence intensity (a.u.)
22,TTAAAAAACATTGTACCACAAGTAGCAACAAATTAATGCTCGGAGTCACCTAGTGCAG,26900 fluorescence intensity (a.u.)

# Source: publication PMC7819943, “Rice protein-binding microarrays: a tool to detect cis-acting elements near promoter regions in rice”
